aSyn rescue = rescues yeast growth from alpha-synuclein toxicity; Yeast expressing alpha-synuclein, growth rescue, BacTiter-Glo, 24 h; Potency, µM (highest dose often 46.1 µM), without a hit: at the highest dose growth rescue (activation), most hits filed as activators; actives 0.14% (n = 370,000); AID 652106; note: potency is the fitted concentration of half-maximal effect; % of control where 0% means no effect; nearly all actives have a fitted effect of over 65% in size
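Rescue of yeast growth: cells expressing toxic alpha-synuclein, induced in galactose at OD600 0.02, incubated with compound 24 h at 30 C. ATP luminescence quantified growth; inhibitors of toxicity appear as activators.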
IDH1 R132H inh = human IDH1 R132H inhibition; AID 602179; actives 0.093% (n = 390,000); Potency, µM (highest dose often 76.6 µM), inactives show at the top dose activity change, negative = inhibition, usual class: inhibitors; O75874; IDH1-R132H enzyme, NADPH consumption, diaphorase/resazurin fluorescence; note: potency is the fitted concentration of half-maximal effect; % is set by controls: 0 for no effect and ±100 for the full control effect; nearly all actives have a fitted effect of over 65% in size
Target sequence (O75874 whole entry R132H, stated change not applied): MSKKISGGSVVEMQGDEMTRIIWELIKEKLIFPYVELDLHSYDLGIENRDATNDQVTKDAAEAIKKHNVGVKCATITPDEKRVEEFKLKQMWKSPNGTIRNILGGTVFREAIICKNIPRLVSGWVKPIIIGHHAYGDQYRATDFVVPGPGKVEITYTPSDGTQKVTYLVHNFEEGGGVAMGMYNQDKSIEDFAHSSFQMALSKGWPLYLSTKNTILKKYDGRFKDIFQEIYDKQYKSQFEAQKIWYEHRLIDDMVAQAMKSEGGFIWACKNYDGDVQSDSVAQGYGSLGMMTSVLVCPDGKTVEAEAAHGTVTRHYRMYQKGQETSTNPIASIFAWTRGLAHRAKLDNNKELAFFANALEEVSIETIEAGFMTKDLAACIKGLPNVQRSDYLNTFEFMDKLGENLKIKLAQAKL
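IDH1-R132H (0.5 ug/mL dispensed) in pH 7.5 Tris buffer was preincubated 30 min with compound, then given a substrate mix of 0.016 mM NADPH and 2 mM alpha-KG for 80 min at room temperature; remaining NADPH was read by diaphorase/resazurin fluorescence.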
LDHA inh = inhibitors of human lactate dehydrogenase A | P00338 | purified LDHA, NADH/diaphorase-resazurin fluorescence; hits give low values | activity change, % (values are at about 110 or 230 µM) | actives 0.15% (n = 480,000) | AID 1347041; in the data active = activity change below about -30%; inconclusive = mostly about -25% to -30%;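 note: plate controls were DMSO wells for no effect and wells without enzyme for full effect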
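Human LDH5 (2 nM) was incubated with 0.06 mM NADH and 0.2 mM pyruvate for 5 min at room temperature in Tris pH 7.4. Remaining NADH was coupled through diaphorase/resazurin, and resorufin fluorescence was read at 0 and 20 min.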
Abeta yeast res = compounds reversing amyloid beta toxicity in yeast; yeast expressing A-beta42, growth rescue, OD600, 48 h; response scale: 0% DMSO, 100% iron-clioquinol control; Potency, µM (highest dose often 46.1 µM), hits mostly activators; actives 0.063% (n = 410,000); AID 1347071; note: potency is the fitted concentration of half-maximal effect; nearly all actives have a fitted effect of over 55% in size
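Yeast A-beta toxicity model in growth medium with pinned compounds, 48 h at 30 C; growth read as absorbance at 600 nm. Normalized to FeCl3/clioquinol equimolar mix (positive) and DMSO (negative).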
TDP43 rescue = inhibitors of TDP-43 toxicity in yeast. TDP-43 expressing yeast growth rescue, BacTiter-Glo, 24 h. Potency, µM (doses to about 46.1 µM), inactives show at the top dose growth rescue (activation), usual class: activators. actives 1.8% (n = 410,000); note: potency is the fitted concentration of half-maximal effect; % of control where 0% means no effect; nearly all actives have a fitted effect of over 50% in size
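Luminescence from BacTiter-Glo reports growth of TDP-43-expressing yeast after 24 hr at 30 deg C with compound. Cells were raffinose-pregrown to mid-log, then seeded in galactose medium at OD600=0.02.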
FUS suppressor = FUS proteinopathy suppression in yeast; S. cerevisiae FUS-expressing, growth rescue, OD600, 24 h; Potency, µM (series often up to 76.6 µM), most hits filed as activators; actives 0.24% (n = 390,000); AID 1347120;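 note: potency is the fitted concentration of half-maximal effect; plate controls were DMSO vehicle for no effect and reference control for full effect; nearly all actives have a fitted effect of over 55% in size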
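Galactose (2%) drives FUS expression in yeast precultured in raffinose; seeding density OD 0.005. Test compounds incubated 24hr at 30C and 99% humidity before absorbance at 600 nm was measured.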
Active calls of the source: *; i = inactive; ? = inconclusive; · = not tested or not shown; [ ] = dose if it differs, or a comment. A selection: hits, their analogues and other compounds. The true share with any hit is near 2%. Unless noted, calls come from the whole dose curve; as a rule, active = well fitted curve in the direction sought with a large enough effect; inconclusive = small, poorly fitted or top-dose-only effect, or another doubt; inactive = no such curve, though single readings can be large; an effect the other way counts as inactive or inconclusive.

SMILES	aSyn rescue	IDH1 R132H inh	LDHA inh	Abeta yeast res	TDP43 rescue	FUS suppressor
CCc1sc(C(=O)NCc2ccco2)cc1Br	-12%	4%	-2	i	16µM*	i
Cc1cccc(-c2nc(CCNC(=O)Cc3ccccc3)cs2)c1	·	-9%	0	i	16µM*	i
C/C(=N\NC(=O)c1ccccc1O)C1C(=O)c2ccccc2C1=O	·	2%	0	i	-7%	i
CCC(Oc1ccccc1F)C(=O)N1CCC(c2nc3ccccc3s2)CC1 (configuration not stated)	·	-4%	-3	i	25µM*	i
N#C/C(=C/c1ccc(OC(F)F)cc1)C(=O)Nc1cc(Cl)ccc1Cl	·	·	10	·	·	·
O=C(/C=C/c1ccc(O)c(O)c1)OC(Cc1ccc(O)c(O)c1)C(=O)O (configuration not stated)	2%	-9%	14	i	-4%	i
CCOc1ccc(NC(=O)Cn2c(=O)c3c(ncn3CCC(C)C)n(Cc3ccccc3)c2=O)cc1	·	·	5	·	·	·
CCNc1nc(NCC)n2c(SC(C(=O)Nc3cc(C)ccc3C)c3ccccc3)nnc2n1 (configuration not stated)	-4%	-2%	-2	i	-8%	32µM*
Cc1cc(Br)cn2c(Cc3ccccc3)c(-c3ccco3)nc12	1%	·	-3	i	11µM*	i
S=C(NCc1ccccc1)NCc1ccccc1Cl	0%	1%	-5	13µM*	?	i
COc1ccc2cc(C(=O)NCc3ccc4c(c3)CCN4C(=O)c3ccc(F)cc3)[nH]c2c1	·	-7%	-8	i	16µM*	i
CN/C=C1\C(=O)C(C)(C)Oc2ccc3ccc(=O)oc3c21	1%	2%	-9	i	24%	i
Cc1cc(C)nc(SCc2nnc(SCC(=O)Nc3c(C)cccc3C)o2)n1	2%	3%	-9	i	-4%	i
CCSC1=NC2(CCCCC2)Nc2sc3c(c21)CCCC3	3%	-3%	5	i	29%	35µM*
O=C1c2ccccc2C(=O)N1CCSc1ncc(C(F)(F)F)cc1Cl	·	·	-2	·	·	·
Cc1cccc(CNC(=O)c2ccc3oc(=O)n(Cc4ccccc4)c3c2)c1	·	11%	1	i	?	i
O=C(Cn1c(SCC(=O)Nc2ccc(F)cc2)nc2ccccc21)NCc1ccccc1Cl	·	-19%	-32*	i	17%	i
Cn1cccc1-c1cc(C(=O)N2CCc3c([nH]c4ccccc34)C2c2ccccn2)[nH]n1 (configuration not stated)	1%	-1%	-5	?	4%	18µM*
CC(C)CCC(=O)Nc1cccc(S(=O)(=O)NC(C)(C)C)c1	·	·	0	·	·	·
c1csc(CN2CCOCC2)c1	-1%	-2%	-31*	i	-26%	?
O=C(NCC(=O)N(Cc1ccco1)C(C(=O)NC1CCCC1)c1ccncc1)c1cccs1 (configuration not stated)	0%	-2%	-7	i	-4%	i
O=C(COC(=O)/C=C/c1ccco1)NCc1ccc2c(c1)OCO2	-1%	2%	-5	i	16µM*	i
O=C(CSC1=NCCS1)Nc1ccc(S(=O)(=O)N2CCCCCC2)cc1	6%	1%	-8	i	0%	i
COc1ccc(/C=C/C(=O)N2CCCc3ccccc32)cc1	-1%	-2%	-6	i	20µM*	·
COc1ccc(OCc2nnnn2-c2ccccc2)cc1	7%	2%	-2	i	7%	i
SMILES	aSyn rescue	IDH1 R132H inh	LDHA inh	Abeta yeast res	TDP43 rescue	FUS suppressor
CN(C)Cc1c(O)ccc2ccccc12	15%	2%	5	i	19%	i
O=c1cc(CSc2ccc([N+](=O)[O-])cc2)nc2sccn12	16µM*	4%	-5	i	15%[9.22 µM]	i
N#Cc1c(N2CCN(C(=O)C(=O)NCCc3ccccc3)CC2)nc(-c2ccco2)c2c1CCCC2	·	·	3	·	·	·
Cc1onc(C(=O)Nc2ccccc2C(F)(F)F)c1[N+](=O)[O-]	-4%	-2%	-9	i	12%	i
CC(=O)Nc1ccc(-c2csc(NC3CC3)n2)cc1	·	·	5	·	·	·
Fc1ccc(/C=N/n2c(C3CCCCC3)n[nH]c2=S)cc1	-11%	-1%	-1	13µM*	?	i
CSc1ccc(C2=CC(=O)C[C@H](c3ccc(F)cc3)C2)cc1	6%	1%[38.3 µM]	0	i	22µM*	i
CCOC(=O)N1CC=C2C(C#N)=C(N)C(C#N)(C#N)[C@H](c3cccs3)C2C1 (some centres not stated)	1%	-9%	-1	i	2%	i
CCc1ccc(-n2c(CCC(=O)O)ccc2-c2cccs2)cc1	·	9%	2	i	?	i
CCNC(=S)N/N=C(/C)c1ccc(Cl)c(Cl)c1	·	·	5	·	·	·
COC(=O)[C@@]12CCCN1[C@H](c1ccc(-c3ccc(OC)cc3)cc1)[C@@H]1C(=O)N(C)C(=O)[C@@H]12	1%	11%	8	i	22µM*	?
O=C(O)CCN1C(=O)/C(=C\c2cccc(Oc3ccccc3)c2)SC1=S	12%	-6%	-17	i	10%	i
Cc1ccc(Cl)cc1-c1cc(C(=O)NCc2ccco2)[nH]n1	4%	·	-6	i	14µM*	i
CC(C)COc1ccc(-c2nnc(-c3ccco3)o2)cc1	-1%	0%	-10	i	10µM*	i
